From the supplement of paper PMC12067093, “Discovery and optimisation of a covalent ligand for TRIM25 and its application to targeted protein ubiquitination” (Chemical Science, 2025) come the findings set out here.

Compound in the assay: Cc1cc(ccc1-c1ccccc1)C(=O)N1CCCN(CC1)C(=O)CCl [compound 10]
The assay is described as follows: probe-labelled cysteine peptide fold change vs DMSO (competition) (log2 fold change); higher = less target engagement (more negative = stronger competition). The settings on record: THP-1, incubation time: 4 h.

The full data set covers some 21,000 targets. This sample favours those with the largest changes.
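Further: competitive profiling in live THP-1 cells: cysteine peptides tagged with an iodoacetamide desthiobiotin (IA-DTB) probe, intensity after compound treatment relative to DMSO-treated cells.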

Consider “GNL1_P36915_365_YKDGVVTIGCVGFPNVGK (UniProt P36915)”, for which the “probe-labelled cysteine peptide fold change” value runs as follows: (10 µM) -0.0143; (50 µM) -0.869.

On to “HDAC4_P56524_777_LAVGCVVELVFK (UniProt P56524)”, for which the “probe-labelled cysteine peptide fold change” value by setting is: (10 µM) 0.157; (50 µM) 0.082.

“FYCO1_Q9BQS8_293_LTCLVAELQK (UniProt Q9BQS8)”: the “probe-labelled cysteine peptide fold change” value came to 0.0275 (10 µM) and 0.224 (50 µM).

As for “HAUS2_Q9NVX0_89_CHTLQSMNNHLEAVLK (UniProt Q9NVX0)”, the “probe-labelled cysteine peptide fold change” value runs as follows: (10 µM) 0.0751; (50 µM) -0.239.

On to “FKBP3_Q00688_133_KGDVVHCWYTGTLQDGTVFDTNIQTSAK (UniProt Q00688)”, for which the “probe-labelled cysteine peptide fold change” value (10 µM) was 0.106 and the “probe-labelled cysteine peptide fold change” value (50 µM) was -0.0529.

Turning to “HERC4_Q5GLZ8_58+60_HTVFVLDDGTVYTCGCNDLGQLGHEK (UniProt Q5GLZ8)”, the “probe-labelled cysteine peptide fold change” value reads like this: (10 µM) -0.0133; (50 µM) -1.05.

For the target “HBS1L_Q9Y450_84_LYSCLDHMR (UniProt Q9Y450)”, the “probe-labelled cysteine peptide fold change” value is 0.0793 (10 µM) and -0.0662 (50 µM).

For the target “HK3_P52790_190_CSGVEGQDVVQLLR (UniProt P52790)”, the “probe-labelled cysteine peptide fold change” value is, setting by setting: (10 µM) 0.199; (50 µM) -0.106.

For the target “FSCN1_Q16658_226_VAFRDCEGR (UniProt Q16658)”, the “probe-labelled cysteine peptide fold change” value is -0.244 (10 µM) and -0.563 (50 µM).

On to “GBF1_Q92538_1707_IDCFLPHLRDELFK (UniProt Q92538)”, for which the “probe-labelled cysteine peptide fold change” value is -0.0239 (10 µM) and -0.111 (50 µM).

Regarding “GNAI2_P04899_326_EIYTHFTCATDTK (UniProt P04899)”, the “probe-labelled cysteine peptide fold change” value (10 µM) came to 0.0663 and the “probe-labelled cysteine peptide fold change” value (50 µM) is -0.0637.

For “HDAC5_Q9UQL6_982_CFGHLTR (UniProt Q9UQL6)”, the “probe-labelled cysteine peptide fold change” value is 0.138 (10 µM) and -0.104 (50 µM).

On to “GPATCH1_Q9BRR8_485_AQLSPAAAAGHCSWNMALGGGTATLK (UniProt Q9BRR8)”, for which the “probe-labelled cysteine peptide fold change” value (10 µM) is -0.0776 and the “probe-labelled cysteine peptide fold change” value (50 µM) is -1.25.

“HDAC10_Q969S8_23_LLWDDPECEIERPER (UniProt Q969S8)”: the “probe-labelled cysteine peptide fold change” value is, setting by setting: (10 µM) -0.294; (50 µM) -0.208.

“GNB1_P62873_148+149_ELAGHTGYLSCCR (UniProt P62873)”: the “probe-labelled cysteine peptide fold change” value is -0.185 (10 µM) and -0.407 (50 µM).

As for “GATM_P50440_50_NSCAADDK (UniProt P50440)”, the “probe-labelled cysteine peptide fold change” value reads like this: (10 µM) -0.478; (50 µM) -1.27.

On to “HELZ_P42694_101_AVLCCMQLK (UniProt P42694)”, for which the “probe-labelled cysteine peptide fold change” value is -0.198 (10 µM) and -1.11 (50 µM).

Regarding “HDHD3_Q9BSH5_109_DFSHPCTWQVLDGAEDTLR (UniProt Q9BSH5)”, the “probe-labelled cysteine peptide fold change” value is, setting by setting: (10 µM) -0.47; (50 µM) -1.92.

Regarding “GPC4_O75487_341_VFQGCGPPK (UniProt O75487)”, the “probe-labelled cysteine peptide fold change” value by setting is: (10 µM) -0.24; (50 µM) -0.0603.

In the case of “GRHPR_Q9UBQ7_288_NCVILPHIGSATHR (UniProt Q9UBQ7)”, the “probe-labelled cysteine peptide fold change” value by setting is: (10 µM) 0.293; (50 µM) 0.0427.

Take “HDAC10_Q969S8_508_LLCVALGQLDRPPDLAHDGR (UniProt Q969S8)”: the “probe-labelled cysteine peptide fold change” value worked out at 0.15 (10 µM) and 0.0528 (50 µM).

“FTSJ3_Q8IY81_293_VCCQDIR (UniProt Q8IY81)”: the “probe-labelled cysteine peptide fold change” value runs as follows: (10 µM) 0.217; (50 µM) -0.481.

“GLOD4_Q9HC38-2_41_VLRHEEFEEGCK (UniProt Q9HC38)”: the “probe-labelled cysteine peptide fold change” value reads like this: (10 µM) -0.835; (50 µM) -1.19.

For the target “GSTP1_P09211_102_DQQEAALVDMVNDGVEDLRCK (UniProt P09211)”, the “probe-labelled cysteine peptide fold change” value reads like this: (10 µM) 0.0332; (50 µM) 1.08.

Regarding “GATD3B_A0A0B4J2D5_176+177_EFHQAGKPIGLCCIAPVLAAK<|>GATD3A_P0DPI2_176+177_EFHQAGKPIGLCCIAPVLAAK (UniProt P0DPI2)”, the “probe-labelled cysteine peptide fold change” value was -1.14 (10 µM) and -2.38 (50 µM).

As for “GTF3A_Q92664_191_AHEGYVCQK (UniProt Q92664)”, the “probe-labelled cysteine peptide fold change” value by setting is: (10 µM) 0.112; (50 µM) -0.151.

“HDDC3_Q8N4P3_133_CTPEGWSEHR (UniProt Q8N4P3)”: the “probe-labelled cysteine peptide fold change” value was 0.13 (10 µM) and -0.00995 (50 µM).

With “HELZ_P42694_100_AVLCCMQLK (UniProt P42694)”, the “probe-labelled cysteine peptide fold change” value reads like this: (10 µM) -0.406; (50 µM) -1.27.
